# PubChem BioAssay (NCI)
# “And” between values parts separate entries of the source, which are not always exact repeats. Equal values may be shown once. This is part of a sample that, as a whole, favours compounds with a hit. Of some 83,000 tested, about 20% had one in any assay.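 The test compound was applied at a single concentration to cells in 96-well plates for 48 hours, and percent growth was recorded.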 The source made the active and inactive calls. Rule for the calls: active = growth percent below 10; inactive = the rest.
# System: HL-60(TB) leukemia
# Experiment: NCI-60 one-dose screen, 48 h (100 = growth as untreated, 0 = no growth, -100 = all killed)
# Conditions: 10 µM unless noted
row,Compound,growth
1,CC(C)Cc1ccc(C(C)C(=O)NCc2ccc(Cn3c(=O)sn(CCCI)c3=O)cc2)cc1 (stereo not drawn),74.9% (inactive) and -41.5% (active)
2,CCCCCCCC(=O)SCC/C=C/[C@@H]1CC(=O)NCc2cccc(n2)C2=N[C@@](C)(CS2)C(=O)N[C@@H](C(C)C)C(=O)O1,19.9% (inactive)
3,Cn1c(=O)c2[nH]c(CCCCCCCCc3nc4ccccc4[nH]3)nc2n(C)c1=O,59.4% (inactive) and 71.2% (inactive)
4,O=C(CC(O)c1ccccc1)Nc1ccccn1 (stereo not drawn),97.3% (inactive)
5,Cc1cc(=O)[nH]c2c(C#N)cnn12,106% (inactive)
6,CCOC(=O)C1=NN(c2ccccc2)C(=O)/C1=C\N1C(=O)CC(=O)NC1=S,101% (inactive)
7,O=c1c2c([nH]c3ccccc13)CCCC2,97.6% (inactive) and 5.42% (active)
8,COc1ccc(-c2ccc3c(c2)sc2nc(-c4ccc(F)cc4)cn23)cc1,92% (inactive)
9,O=C1c2cccc3cccc(c23)C(=O)N1CC#Cc1ccc2c3c(cccc13)C(=O)N(CCO)C2=O,112% (inactive)
10,COc1c(/C(C)=N/N=c2sc(C(C)=O)nn2-c2ccc(Cl)cc2)c(Oc2ccccc2)c(OC)c2occc12,102% (inactive) and 104% (inactive)
11,COc1ccc(S(=O)(=O)ON=C2C=C(C)C(=O)C(C)=C2)cc1,43.7% (inactive)
12,C[C@@H](O)[C@H]1C(=O)N2C(C(=O)O)=C(SCCN=CN)C[C@H]12,19.1% (inactive)
13,CCOc1ccc(Nc2c3ccccc3nc3ccccc23)cc1,90.2% (inactive) and 8.63% (active) and 8.99% (active)
